In PubChem BioAssay (NCI):
About 83,000 compounds went through this panel and 20% of them were active in at least one assay; those are over-represented in the sample as a whole.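 Treatment: one concentration, 48 hours, 96-well format. Scoring: percent growth, with anything below 10 considered active.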 Calls of active or inactive are those of the source.

Key:
Test in all cases: NCI-60 one-dose screen, 48 h (100 = growth as untreated, 0 = no growth, -100 = all killed)
Settings in all cases: 10 µM unless noted
EKVX NSCLC = tested on: EKVX NSCLC
SN12C renal = tested on: SN12C renal
UO-31 renal = tested on: UO-31 renal
TK-10 renal = tested on: TK-10 renal
ACHN renal = tested on: ACHN renal
CAKI-1 renal = tested on: CAKI-1 renal
A498 renal = tested on: A498 renal
CCRF-CEM leukemia = tested on: CCRF-CEM leukemia
MOLT-4 leukemia = tested on: MOLT-4 leukemia

Measured: growth

O=C(Nc1cccc(Cl)c1)Oc1c(Br)c(Br)c(Br)c(Br)c1Br
inactive: EKVX NSCLC 92.1% | SN12C renal 92.7% | UO-31 renal 74.9% | TK-10 renal 99.9% | ACHN renal 104% | CAKI-1 renal 90.5% | A498 renal 78.3% | CCRF-CEM leukemia 87.9% | MOLT-4 leukemia 99.7%

ClCC1(Cn2cnc3c(Cl)nc(Cl)nc32)COC1
inactive: EKVX NSCLC 100% | SN12C renal 95.6% | UO-31 renal 88.7% | TK-10 renal 85.2% | ACHN renal 94.9% | CAKI-1 renal 49% | A498 renal 89.6% | CCRF-CEM leukemia 71.5% | MOLT-4 leukemia 87.7%

Cc1c2c(cc[n+]1Cc1ccccc1)c1ccc(OCC3CCCCC3)cc1n2CC1CCCCC1
active: EKVX NSCLC -75.5% | SN12C renal -91.9% | UO-31 renal -93.1% | TK-10 renal -93.6% | ACHN renal -100% | CAKI-1 renal -92.5% | CCRF-CEM leukemia -36.2% | MOLT-4 leukemia -64.5%

O=C(CCN1CCCC1)Nc1ccc2c(Nc3ccccc3)c3ccccc3nc2c1
active: UO-31 renal -28.3% | TK-10 renal 1.74% | ACHN renal 1.77% | CAKI-1 renal -11.9% | CCRF-CEM leukemia -8.84% | MOLT-4 leukemia -4.75%
inactive: EKVX NSCLC 59.3% | SN12C renal 13.3%

O=C1c2ccccc2-c2c1c1c(NCCCO)nc3ccccc3c1n2Cc1ccccc1
active: UO-31 renal -40.9% | TK-10 renal -20.2%
inactive: EKVX NSCLC 17.8% | SN12C renal 18.6% | ACHN renal 50.1% | CAKI-1 renal 33.9% | CCRF-CEM leukemia 36% | MOLT-4 leukemia 16.9%

COc1ccc(C2=NN(C(C)=O)C(c3cn(Cc4ccc(Cl)cc4)c4ccccc34)C2)cc1 (stereo not given)
inactive: EKVX NSCLC 58.4% | SN12C renal 72.2% | UO-31 renal 53.4% | TK-10 renal 82.9% | ACHN renal 74.5% | CAKI-1 renal 52.2% | A498 renal 72.9% | CCRF-CEM leukemia 70.7% | MOLT-4 leukemia 67.8%

Cc1[nH]n(-c2cccc(Cl)c2)c(=O)c1/C=C1\C=Nc2ccc(Br)cc21
inactive: EKVX NSCLC 41.1% | ACHN renal 11.6% | CAKI-1 renal 22.4% | MOLT-4 leukemia 26.9%
active: SN12C renal 3.46% | UO-31 renal -9.91% | TK-10 renal -51.3% | CCRF-CEM leukemia 6.42%

O=C(OCc1nc2nc(Cl)nc(N3CCOCC3)c2[nH]1)n1ccnc1
active: SN12C renal 8.48% | UO-31 renal -81% | TK-10 renal -77.4% | ACHN renal -100% | CAKI-1 renal -68.8% | A498 renal -4.23% | CCRF-CEM leukemia -12% | MOLT-4 leukemia 9.71%
inactive: EKVX NSCLC 62.1%

Cc1cccc(Oc2ccc(Nc3ncnc4ccc(NC(=O)CNCCO)cc34)cc2Cl)c1
inactive: EKVX NSCLC 34.9% | SN12C renal 39.4% | UO-31 renal 41% | TK-10 renal 39.8% | ACHN renal 27.1% | CAKI-1 renal 52.9% | A498 renal 49.7% | CCRF-CEM leukemia 72.3% | MOLT-4 leukemia 62%

COc1ccc(-c2cnc(N)nc2-c2ccc(OC)cc2O)cc1
inactive: EKVX NSCLC 96.8% | SN12C renal 98.5% | UO-31 renal 70.2% | TK-10 renal 99.1% | ACHN renal 87.9% | CAKI-1 renal 86.5% | A498 renal 99.8% | CCRF-CEM leukemia 82.4% | MOLT-4 leukemia 77.2%

COc1cc(/C=C2\C(=O)N(Cc3ccc(Cl)cc3)c3ccccc32)cc(OC)c1OC
active: CCRF-CEM leukemia -3.04% | MOLT-4 leukemia 8.46%
inactive: EKVX NSCLC 88.8% | SN12C renal 24.9% | UO-31 renal 26.6% | TK-10 renal 20.5% | ACHN renal 40.6% | CAKI-1 renal 24.6% | A498 renal 26.2%

CC(Oc1ccc(C(=O)NS(=O)(=O)C(C)(C)C)cc1C(F)(F)F)c1ccc(Oc2ccccc2)cn1 (stereo not given)
inactive: EKVX NSCLC 86.5% | SN12C renal 86.1% | UO-31 renal 67.9% | TK-10 renal 79.7% | ACHN renal 89.4% | CAKI-1 renal 40.8% | CCRF-CEM leukemia 74.1% | MOLT-4 leukemia 98.5%

CC1(C)CCCN1CCCN1c2ccccc2Sc2ccc(Cl)cc21
inactive: EKVX NSCLC 61.5% | SN12C renal 68.1% | UO-31 renal 42.3% | TK-10 renal 84.6% | ACHN renal 61.8% | CAKI-1 renal 60% | A498 renal 61.7% | CCRF-CEM leukemia 41.7% | MOLT-4 leukemia 41.7%

CC(=O)OCC(=O)[C@@]1(O)CC[C@H]2[C@@H]3CC(=C(Br)Br)C4=CC(=O)CC[C@]4(C)[C@H]3C(=O)C[C@@]21C
inactive: EKVX NSCLC 90.1% | SN12C renal 93.6% | UO-31 renal 68.3% | TK-10 renal 91.2% | ACHN renal 94.1% | CAKI-1 renal 81.7% | A498 renal 79.5% | CCRF-CEM leukemia 83.3% | MOLT-4 leukemia 93.1%

COc1ccc(-c2nn(Cc3ccccc3)c3c2-c2oncc2CC3)cc1OC
inactive: EKVX NSCLC 67% | SN12C renal 85.8% | UO-31 renal 75% | TK-10 renal 84.1% | ACHN renal 90.9% | CAKI-1 renal 81.8% | A498 renal 57.4% | CCRF-CEM leukemia 98.3% | MOLT-4 leukemia 67.2%
